According to the supplement of paper PMC9262897, “Low-cost anti-mycobacterial drug discovery using engineered E. coli” (Nature Communications, 2022):
Counter-ions that a name gives are not always drawn. ± gives the standard deviation of the averaged measurements.

tested on: E. coli TESEC Mtb Alr; assay: growth (OD600 after 10 h); higher = more growth (less inhibition); details: arabinose 10000000 nM; compound 0.1 mM; raw OD600 reference: median of DMSO wells 0.146, cell-free background 0.041
Procedure: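 TESEC Mtb Alr E. coli, or the Alr+ wild-type control, in 384-well plates with Prestwick library compounds at 0.1 mM and 1% DMSO, across arabinose induction levels of 1E3 to 1E7 nM. Growth is read as OD600 after 10 h at 37 °C in triplicate biological replicates.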

Structure (SMILES)	growth
CN(C)CCCOc1nn(Cc2ccccc2)c2ccccc12 [Benzydamine hydrochloride]	0.146 ± 0.0037
CC1CS(=O)(=O)CCN1/N=C/c1ccc([N+](=O)[O-])o1 (stereo not given) [Nifurtimox]	0.0554 ± 0.00081
NCC[C@H](O)C(=O)N[C@@H]1C[C@H](N)[C@@H](O[C@H]2O[C@H](CN)[C@@H](O)[C@H](O)[C@H]2O)[C@H](O)[C@H]1O[C@H]1O[C@H](CO)[C@@H](O)[C@H](N)[C@H]1O [Amikacin hydrate]	0.0506 ± 0.00051
Cc1cn([C@H]2C[C@H](N=[N+]=[N-])[C@@H](CO)O2)c(=O)[nH]c1=O [Zidovudine, AZT]	0.103 ± 0.0045
NC1CCN(c2nc3c(cc2F)c(=O)c(C(=O)O)cn3-c2ccc(F)cc2F)C1 (stereo not given) [Tosufloxacin hydrochloride]	0.0575 ± 0.0043
CC[C@H](C)C(=O)O[C@H]1C[C@H](O)C=C2C=C[C@H](C)[C@H](CC[C@@H](O)C[C@@H](O)CC(=O)O)[C@H]21 [Pravastatin]	0.152 ± 0.0073
CC(NCCC(c1ccccc1)c1ccccc1)c1ccccc1 (stereo not given) [Fendiline hydrochloride]	0.04153 ± 0.00035
CCN1CCCC(OC(=O)C(c2ccccc2)c2ccccc2)C1 (stereo not given) [Piperidolate hydrochloride]	0.136 ± 0.0042
COc1ccc(C(=O)NCc2ccc(OCCN(C)C)cc2)cc1OC [Itopride]	0.159 ± 0.0051
CCCCOc1ccc(C(=O)CCN2CCCCC2)cc1 [Dyclonine hydrochloride]	0.144 ± 0.0069
CC(C)C(=O)c1c(C(C)C)nn2ccccc12 [Ibudilast]	0.127 ± 0.0043
CC(O)(P(=O)(O)O)P(=O)(O)O [Etidronic acid, disodium salt]	0.159 ± 0.003
Nc1ccc(O)c(C(=O)O)c1 [Mesalamine]	0.144 ± 0.0074
CC=CC1=C(C(=O)O)N2C(=O)[C@@H](NC(=O)[C@H](N)c3ccc(O)cc3)[C@H]2SC1 [Cefprozil]	0.163 ± 0.0058
O=C(OCC(O)CO)c1ccccc1Nc1ccnc2cc(Cl)ccc12 (stereo not given) [Glafenine hydrochloride]	0.144 ± 0.0045
CC1Cc2ccccc2N1NC(=O)c1ccc(Cl)c(S(N)(=O)=O)c1 (stereo not given) [Indapamide]	0.15 ± 0.009

Structure (SMILES)	growth
CN(C)CCN1C(=O)c2ccccc2N(C)c2ccccc21 [Dibenzepine hydrochloride]	0.139 ± 0.0036
CO[C@@]1(NC(=O)Cc2cccs2)C(=O)N2C(C(=O)O)=C(COC(N)=O)CS[C@@H]21 [Cefoxitin sodium salt]	0.0389 ± 0.00036
CCC1(c2ccccc2)NC(=O)N(C)C1=O (stereo not given) [Mephenytoin]	0.152 ± 0.0052
CCN(CC)CC#CCOC(=O)C(O)(c1ccccc1)C1CCCCC1 (stereo not given) [Oxybutynin chloride]	0.117 ± 0.0015
COC(=O)[C@H](c1ccccc1Cl)N1CCc2sccc2C1 [Clopidogrel]	0.0663 ± 0.00069
CN(C)CCOc1ccc(/C(=C(/CCCl)c2ccccc2)c2ccccc2)cc1 [Toremifene]	0.04073 ± 0.00021
O=C1c2ccccc2S(=O)(=O)N1CCCCN1CCN(c2ncccn2)CC1 [Ipsapirone]	0.141 ± 0.0076
COc1ccc(-c2cc(=S)ss2)cc1 [Anethole-trithione]	0.168 ± 0.0049
CCCc1nc2c(C)cc(-c3nc4ccccc4n3C)cc2n1Cc1ccc(-c2ccccc2C(=O)O)cc1 [Telmisartan]	0.156 ± 0.0075
CSc1ccc2c(c1)N(CCC1CCCCN1C)c1ccccc1S2 (stereo not given) [Thioridazine hydrochloride]	0.04007 ± 5.8e-05
CCOC(=O)c1ccc(N)cc1 [Benzocaine]	0.1551 ± 0.0012
Cc1cc2c(cc1S(N)(=O)=O)S(=O)(=O)CCC2 [Meticrane]	0.142 ± 0.0066
CC(C)COCC(CN(Cc1ccccc1)c1ccccc1)N1CCCC1 (stereo not given) [Bepridil hydrochloride]	0.0411 ± 0.0014
NC[C@H]1O[C@H](O[C@H]2[C@H](O[C@@H]3O[C@H](CO)[C@@H](O)[C@H]3O)[C@@H](O)[C@H](N)C[C@@H]2N)[C@H](N)[C@@H](O)[C@@H]1O [Ribostamycin sulfate salt]	0.138 ± 0.0082
N=C(N)NS(=O)(=O)c1ccc(N)cc1 [Sulfaguanidine]	0.143 ± 0.0034

tested on: E. coli TESEC Mtb Asd; assay: as above; details: arabinose induction (level): High; compound 0.1 mM; raw OD600 reference: median of DMSO wells 0.331, cell-free background 0.041
Procedure: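 TESEC E. coli strains in which the native enzyme is deleted and replaced by arabinose-inducible Mtb Asd, DapB, CysH or TrpD, each grown in its selective medium. Strains were screened against the Prestwick library at 0.1 mM and 1% DMSO in 384-well format at low and high arabinose induction. Growth is read as OD600 after 10 h in triplicate.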

Structure (SMILES)	growth
CN1CCc2cccc3c2[C@H]1Cc1ccc(O)c(O)c1-3 [R(-) Apomorphine hydrochloride hemihydrate]	0.152 ± 0.027
CN1CCCN(C(c2ccccc2)c2ccc(Cl)cc2)CC1 (stereo not given) [Homochlorcyclizine dihydrochloride]	0.123 ± 0.011
Cc1ncc(CO)c(CO)c1O [Pyridoxine hydrochloride]	0.344 ± 0.1
O=C(NCC(O)CO)c1c(I)c(C(=O)NCC(O)CO)c(I)c(N(CCO)C(=O)CO)c1I (stereo not given) [Ioversol]	0.477 ± 0.014
C[C@@H]1[C@H](O)[C@@H](C)/C=C/C=C/C=C/C=C/C=C/C=C/C=C/[C@H](O[C@@H]2O[C@H](C)[C@@H](O)[C@H](N)[C@@H]2O)C[C@@H]2O[C@](O)(C[C@@H](O)C[C@@H](O)[C@H](O)CC[C@@H](O)C[C@@H](O)CC(=O)O[C@H]1C)C[C@H](O)[C@H]2C(=O)O [Amphotericin B]	0.416 ± 0.042
C=Cc1c(C)c2cc3nc(cc4[nH]c(cc5nc(cc1[nH]2)C(C)=C5CCC(=O)O)c(CCC(=O)OC)c4C)[C@@]1(C)C3=CC=C(C(=O)OC)C1C(=O)OC.C=Cc1c(C)c2cc3nc(cc4[nH]c(cc5nc(cc1[nH]2)C(C)=C5CCC(=O)OC)c(CCC(=O)O)c4C)[C@@]1(C)C3=CC=C(C(=O)OC)C1C(=O)OC (stereo not given in full) [Verteporfin]	0.329 ± 0.016
CC(C)C[C@H](NC(=O)[C@@H](O)[C@H](N)Cc1ccccc1)C(=O)O [Ubenimex]	0.395 ± 0.019
CC(COc1ccccc1)N(CCCl)Cc1ccccc1 (stereo not given) [Phenoxybenzamine hydrochloride]	0.199 ± 0.018
CN(C)CCCOc1nn(Cc2ccccc2)c2ccccc12 [Benzydamine hydrochloride]	0.193 ± 0.043
CC1CS(=O)(=O)CCN1/N=C/c1ccc([N+](=O)[O-])o1 (stereo not given) [Nifurtimox]	0.212 ± 0.049
NCC[C@H](O)C(=O)N[C@@H]1C[C@H](N)[C@@H](O[C@H]2O[C@H](CN)[C@@H](O)[C@H](O)[C@H]2O)[C@H](O)[C@H]1O[C@H]1O[C@H](CO)[C@@H](O)[C@H](N)[C@H]1O [Amikacin hydrate]	0.0495 ± 0.0018
Cc1cn([C@H]2C[C@H](N=[N+]=[N-])[C@@H](CO)O2)c(=O)[nH]c1=O [Zidovudine, AZT]	0.1 ± 0.0079
NC1CCN(c2nc3c(cc2F)c(=O)c(C(=O)O)cn3-c2ccc(F)cc2F)C1 (stereo not given) [Tosufloxacin hydrochloride]	0.054 ± 0.01
CC[C@H](C)C(=O)O[C@H]1C[C@H](O)C=C2C=C[C@H](C)[C@H](CC[C@@H](O)C[C@@H](O)CC(=O)O)[C@H]21 [Pravastatin]	0.323 ± 0.015
CC(NCCC(c1ccccc1)c1ccccc1)c1ccccc1 (stereo not given) [Fendiline hydrochloride]	0.0469 ± 0.0006
CCN1CCCC(OC(=O)C(c2ccccc2)c2ccccc2)C1 (stereo not given) [Piperidolate hydrochloride]	0.176 ± 0.025
COc1ccc(C(=O)NCc2ccc(OCCN(C)C)cc2)cc1OC [Itopride]	0.303 ± 0.083
CCCCOc1ccc(C(=O)CCN2CCCCC2)cc1 [Dyclonine hydrochloride]	0.269 ± 0.064
CC(C)C(=O)c1c(C(C)C)nn2ccccc12 [Ibudilast]	0.183 ± 0.011
CC(O)(P(=O)(O)O)P(=O)(O)O [Etidronic acid, disodium salt]	0.474 ± 0.015

Structure (SMILES)	growth
Nc1ccc(O)c(C(=O)O)c1 [Mesalamine]	0.339 ± 0.052
CC=CC1=C(C(=O)O)N2C(=O)[C@@H](NC(=O)[C@H](N)c3ccc(O)cc3)[C@H]2SC1 [Cefprozil]	0.259 ± 0.048
O=C(OCC(O)CO)c1ccccc1Nc1ccnc2cc(Cl)ccc12 (stereo not given) [Glafenine hydrochloride]	0.253 ± 0.04
CC1Cc2ccccc2N1NC(=O)c1ccc(Cl)c(S(N)(=O)=O)c1 (stereo not given) [Indapamide]	0.224 ± 0.01
CN(C)CCN1C(=O)c2ccccc2N(C)c2ccccc21 [Dibenzepine hydrochloride]	0.23 ± 0.059
CO[C@@]1(NC(=O)Cc2cccs2)C(=O)N2C(C(=O)O)=C(COC(N)=O)CS[C@@H]21 [Cefoxitin sodium salt]	0.0597 ± 0.0059
CCC1(c2ccccc2)NC(=O)N(C)C1=O (stereo not given) [Mephenytoin]	0.235 ± 0.029
CCN(CC)CC#CCOC(=O)C(O)(c1ccccc1)C1CCCCC1 (stereo not given) [Oxybutynin chloride]	0.137 ± 0.017
COC(=O)[C@H](c1ccccc1Cl)N1CCc2sccc2C1 [Clopidogrel]	0.158 ± 0.014
CN(C)CCOc1ccc(/C(=C(/CCCl)c2ccccc2)c2ccccc2)cc1 [Toremifene]	0.0528 ± 0.00055
O=C1c2ccccc2S(=O)(=O)N1CCCCN1CCN(c2ncccn2)CC1 [Ipsapirone]	0.226 ± 0.048
COc1ccc(-c2cc(=S)ss2)cc1 [Anethole-trithione]	0.211 ± 0.018
CCCc1nc2c(C)cc(-c3nc4ccccc4n3C)cc2n1Cc1ccc(-c2ccccc2C(=O)O)cc1 [Telmisartan]	0.2439 ± 0.00056
CSc1ccc2c(c1)N(CCC1CCCCN1C)c1ccccc1S2 (stereo not given) [Thioridazine hydrochloride]	0.0505 ± 0.0013
CCOC(=O)c1ccc(N)cc1 [Benzocaine]	0.469 ± 0.013
Cc1cc2c(cc1S(N)(=O)=O)S(=O)(=O)CCC2 [Meticrane]	0.389 ± 0.044
CC(C)COCC(CN(Cc1ccccc1)c1ccccc1)N1CCCC1 (stereo not given) [Bepridil hydrochloride]	0.04653 ± 0.00032
NC[C@H]1O[C@H](O[C@H]2[C@H](O[C@@H]3O[C@H](CO)[C@@H](O)[C@H]3O)[C@@H](O)[C@H](N)C[C@@H]2N)[C@H](N)[C@@H](O)[C@@H]1O [Ribostamycin sulfate salt]	0.37 ± 0.013
N=C(N)NS(=O)(=O)c1ccc(N)cc1 [Sulfaguanidine]	0.38 ± 0.028
